Measurements: PubChem BioAssay (Tox21)
Results filed as inconclusive are left out. Active and inactive are the calls of the source. Unless noted, calls follow the shape of the dose curve; as a rule, active = well fitted curve in the direction sought with a large enough effect in the repeat runs; inconclusive = weak or mixed curves; inactive = no such curve, though single readings can be large; an effect the other way counts as inactive or inconclusive.

Key:
[1] = qHTS assay to identify small molecule agonists of the peroxisome proliferator-activated receptor delta (PPARd) signaling pathway - cell viability counter screen (AID 743211); also: nearly all actives have a fitted effect of over 55% in size
How it was run: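 Counter screen for cytotoxicity run in parallel with the PPARd reporter screen. Beta-lactamase reporter HEK293H cells exposed to compounds 17 h; ATP-based CellTiter-Glo luminescence quantified viability.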

[2] = biological target: Peroxisome proliferator-activated receptor delta (Homo sapiens) (UniProt Q03181); assay: qHTS assay to identify small molecule agonists of the peroxisome proliferator-activated receptor delta (PPARd) signaling pathway (AID 743212; calls by dose curve)
How it was run: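 GeneBLAzer UAS-bla HEK293H cells carrying a PPARδ construct were exposed to compounds at 37 °C. Beta-lactamase activity was read by FRET fluorescence after 2 h at room temperature with LiveBLAzer B/G substrate.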

[3] = qHTS assay to identify small molecule antagonists of the peroxisome proliferator-activated receptor delta (PPARd) signaling pathway - cell viability counter screen (AID 743213); also: nearly all actives have a fitted effect of over 50% in size
How it was run: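 Same-well viability: cells pre-incubated 5 h, dosed with compound plus 300 nM L165041, kept 17 h at 37 C, FRET substrate 2 h RT, then CellTiter-Glo 30 min RT and luminescence.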

[4] = biological target: Peroxisome proliferator-activated receptor delta (Homo sapiens) (UniProt Q03181); assay: qHTS assay to identify small molecule antagonists of the peroxisome proliferator-activated receptor delta (PPARd) signaling pathway (AID 743215; active = well fitted inhibition curve with a large enough effect in the signal ratio in the repeat runs, not every such curve was filed as active; the % refers to the signal ratio;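 also: cells stimulated with agonist L165041 at 300 nM final during compound exposure; series mostly up to about 62 µM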)
How it was run: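 PPARd UAS-bla HEK293H cells were pre-incubated 5 h at 37 C, then given test compounds in DMSO plus agonist L165041 (300 nM final). After 17 h at 37 C, beta-lactamase FRET substrate was added; fluorescence read after 2 h at room temperature.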

[5] = qHTS assay to identify small molecule agonists of the farnesoid-X-receptor (FXR) signaling pathway - cell viability counter screen (AID 743218); also: nearly all actives have a fitted effect of over 45% in size
How it was run: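 FXR-UAS-bla HEK 293T cells, plated 5 h at 37 C, were exposed to compounds for 16 h at 37 C. CellTiter-Glo was then added to the same wells as the bla readout; luminescence read after 30 min at room temperature.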

[6] = biological target: Vitamin D3 receptor (Homo sapiens) (UniProt P11473); assay: qHTS assay to identify small molecule agonists of the vitamin D receptor (VDR) signaling pathway (AID 743222; calls by dose curve)
How it was run: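 VDR-bla cells were plated 4 h at 37C/5% CO2, then exposed to compounds in DMSO for 16 h. After LiveBLAzer B/G FRET substrate addition and 2 h at room temperature, beta-lactamase reporter fluorescence was read.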

[7] = qHTS assay to identify small molecule antagonists of the vitamin D receptor (VDR) signaling pathway - cell viability counter screen (AID 743225); also: nearly all actives have a fitted effect of over 50% in size
How it was run: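 HEK293T VDR-bla; cpd + 1a,25-(OH)2D3 3 nM final, 16 h 37C/5% CO2; B/G FRET substrate 2 h RT; then CellTiter-Glo 30 min RT, luminescence.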

[8] = qHTS assay to identify small molecule agonists of the NFkB signaling pathway (AID 1159509; active = well fitted curve in the direction sought with a large enough effect in the signal ratio in the repeat runs, not every such curve was filed as active; the % refers to the signal ratio; also: series mostly up to about 61 µM)
How it was run: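 NFkB-bla ME-180 cells carry a beta-lactamase reporter under an NF-kB response element. They were plated overnight, then exposed to compounds for 5 h at 37 C. Read-out is LiveBLAzer FRET after 1.5 hr at room temperature (405 nm excitation; 460/530 nm emission).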

[9] = qHTS assay to identify small molecule agonists of the NFkB signaling pathway - cell viability counter screen (AID 1159515; calls by dose curve; also: series mostly up to about 61 µM; nearly all actives have a fitted effect of over 55% in size)
How it was run: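 NFkB-bla ME-180 cells, 2,000/well, were plated overnight at 37 C, 5% CO2, then exposed to compounds in DMSO for 5 hr. After the bla FRET read, CellTiter-Glo was added to the same wells; luminescence was read after 30 min at room temperature.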

[10] = qHTS assay to identify small molecule agonists of the endoplasmic reticulum stress response signaling pathway (AID 1159516; active = well fitted activation curve with a large enough effect in the signal ratio in the repeat runs, not every such curve was filed as active; the % refers to the signal ratio)
How it was run: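 CellSensor ESRE-bla HeLa cells, carrying a beta-lactamase reporter driven by the ER stress response element, were plated overnight and exposed to compounds for 5 hr at 37 C. Reporter activity was read as FRET substrate fluorescence after 2 hr at room temperature.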

[11] = qHTS assay to identify small molecule agonists of the endoplasmic reticulum stress response signaling pathway - cell viability counter screen (AID 1159517; calls by dose curve; also: series mostly up to about 61 µM; nearly all actives have a fitted effect of over 50% in size)
How it was run: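 ESRE-bla HeLa cells, 1,500 per well, seeded overnight then treated with compounds for 5 hr at 37 C. After the beta-lactamase read, viability in the same wells is measured by CellTiter-Glo luminescence after 30 min at room temperature.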

[12] = qHTS assay to identify small molecule antagonists of the retinoid-related orphan receptor gamma (ROR-gamma) signaling pathway - cell viability counter screen (AID 1159520); also: nearly all actives have a fitted effect of over 50% in size
How it was run: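 Tet-on ROR gamma CHO cells were given compounds for 2 hr, then doxycycline hyclate at 1 uM final, and incubated 16 hr at 37 C. Viability was measured as ATP content by CellTiter-Glo luminescence.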

[13] = biological target: Nuclear receptor ROR-gamma (Homo sapiens) (UniProt P51449); assay: qHTS assay to identify small molecule antagonists of the retinoid-related orphan receptor gamma (ROR-gamma) signaling pathway (AID 1159521)
How it was run: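 Cells were plated, rested 4 h at 37 C, exposed to compounds for 2 h, then given 1 uM final doxycycline hyclate to induce RORγ expression. After 16 h, ONE-Glo luminescence from the ROR response element reporter was measured.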

[14] = qHTS assay to identify small molecule agonists of the AP-1 signaling pathway - cell viability counter screen (AID 1159525; calls by dose curve; also: nearly all actives have a fitted effect of over 55% in size)
How it was run: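 AP-1-bla ME-180 cells in Opti-MEM with 0.5% dialyzed FBS, compound exposure 5 h at 37 C in 15-point titration. Viability read in the same wells as ATP content by CellTiter-Glo luminescence, normalised to tetra-n-octylammonium bromide and DMSO controls.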

[15] = qHTS assay to identify small molecule agonists of the AP-1 signaling pathway (AID 1159526; calls by dose curve)
[16] = biological target: Bile acid receptor (Homo sapiens) (UniProt Q96RI1); assay: qHTS assay to identify small molecule antagonists of the farnesoid-X-receptor (FXR) signaling pathway (AID 743217; active = well fitted inhibition curve with a large enough effect in the signal ratio in the repeat runs, not every such curve was filed as active; the % refers to the signal ratio)
How it was run: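 FXR-UAS-bla HEK 293T cells pre-incubated 5 h at 37 °C, then exposed to compounds with chenodeoxycholic acid (50 uM final) for 16 h at 37 °C. Beta-lactamase reporter read by LiveBLAzer B/G FRET substrate fluorescence after 2 h at room temperature.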

[17] = biological target: Bile acid receptor (Homo sapiens) (UniProt Q96RI1); assay: qHTS assay to identify small molecule agonists of the farnesoid-X-receptor (FXR) signaling pathway (AID 743220; active = well fitted activation curve with a large enough effect in the signal ratio in the repeat runs, not every such curve was filed as active; the % refers to the signal ratio)
How it was run: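 Beta-lactamase reporter under UAS control in GeneBLAzer FXR HEK 293T cells (5000/well) measured with LiveBLAzer FRET substrate after 2 h at room temperature. Compound exposure lasted 16 h at 37C.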

[18] = qHTS assay to identify small molecule antagonists of the farnesoid-X-receptor (FXR) signaling pathway - cell viability counter screen (AID 743221; active = well fitted cell-killing curve with a large enough effect in the repeat runs, not every such curve was filed as active; also: nearly all actives have a fitted effect of over 50% in size)
How it was run: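 Multiplexed counter screen: viability of FXR-bla HEK 293T cells under agonist stimulation by chenodeoxycholic acid (50 uM, final) and test compound for 16 h at 37 C, measured by CellTiter-Glo luminescence in the reporter wells.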

[19] = qHTS assay to identify small molecule agonists of the vitamin D receptor (VDR) signaling pathway - cell viability counter screen (AID 743224)
How it was run: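 VDR-bla cells were preincubated 4 h at 37C/5% CO2, then exposed to compounds for 16 h. After the 2 h room-temperature bla FRET read, CellTiter-Glo was added to the same wells and luminescence read after 30 min.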

[20] = biological target: Vitamin D3 receptor (Homo sapiens) (UniProt P11473); assay: qHTS assay to identify small molecule antagonists of the vitamin D receptor (VDR) signaling pathway (AID 743223; active = well fitted inhibition curve with a large enough effect in the signal ratio in the repeat runs, not every such curve was filed as active; the % refers to the signal ratio)
How it was run: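 Cells carrying a VDR-driven beta-lactamase reporter (VDR-bla) were co-treated with compound and 3 nM final 1alpha,25-dihydroxyvitamin D3 for 16 h at 37C; reporter activity was measured as FRET substrate fluorescence after 2 h at room temperature.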

Measured: outcome

Sequence of Peroxisome proliferator-activated receptor delta (Homo sapiens) (Q03181 whole entry, looked up): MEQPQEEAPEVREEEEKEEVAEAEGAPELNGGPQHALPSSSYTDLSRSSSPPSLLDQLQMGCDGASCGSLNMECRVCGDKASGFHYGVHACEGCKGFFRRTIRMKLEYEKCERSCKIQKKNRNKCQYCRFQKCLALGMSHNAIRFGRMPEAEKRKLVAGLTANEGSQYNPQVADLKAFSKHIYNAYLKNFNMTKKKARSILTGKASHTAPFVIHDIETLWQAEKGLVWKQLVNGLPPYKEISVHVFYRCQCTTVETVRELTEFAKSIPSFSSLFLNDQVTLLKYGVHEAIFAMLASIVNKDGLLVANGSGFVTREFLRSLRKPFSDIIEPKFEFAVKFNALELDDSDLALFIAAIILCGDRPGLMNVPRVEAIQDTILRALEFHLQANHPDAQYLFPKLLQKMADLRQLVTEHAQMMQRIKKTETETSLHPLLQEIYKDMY
Sequence of Vitamin D3 receptor (Homo sapiens) (P11473 whole entry, looked up): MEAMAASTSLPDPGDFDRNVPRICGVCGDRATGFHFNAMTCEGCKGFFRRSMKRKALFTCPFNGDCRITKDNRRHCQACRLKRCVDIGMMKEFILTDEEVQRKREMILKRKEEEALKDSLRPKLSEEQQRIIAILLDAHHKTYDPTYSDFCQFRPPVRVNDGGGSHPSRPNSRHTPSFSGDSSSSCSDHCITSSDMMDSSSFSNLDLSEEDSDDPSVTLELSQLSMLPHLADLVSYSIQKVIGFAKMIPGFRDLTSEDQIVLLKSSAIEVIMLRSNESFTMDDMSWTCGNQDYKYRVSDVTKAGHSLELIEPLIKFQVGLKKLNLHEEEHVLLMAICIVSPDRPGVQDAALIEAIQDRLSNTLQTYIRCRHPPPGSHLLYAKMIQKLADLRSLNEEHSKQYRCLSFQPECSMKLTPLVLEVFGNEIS
Sequence of Bile acid receptor (Homo sapiens) (Q96RI1 whole entry, looked up): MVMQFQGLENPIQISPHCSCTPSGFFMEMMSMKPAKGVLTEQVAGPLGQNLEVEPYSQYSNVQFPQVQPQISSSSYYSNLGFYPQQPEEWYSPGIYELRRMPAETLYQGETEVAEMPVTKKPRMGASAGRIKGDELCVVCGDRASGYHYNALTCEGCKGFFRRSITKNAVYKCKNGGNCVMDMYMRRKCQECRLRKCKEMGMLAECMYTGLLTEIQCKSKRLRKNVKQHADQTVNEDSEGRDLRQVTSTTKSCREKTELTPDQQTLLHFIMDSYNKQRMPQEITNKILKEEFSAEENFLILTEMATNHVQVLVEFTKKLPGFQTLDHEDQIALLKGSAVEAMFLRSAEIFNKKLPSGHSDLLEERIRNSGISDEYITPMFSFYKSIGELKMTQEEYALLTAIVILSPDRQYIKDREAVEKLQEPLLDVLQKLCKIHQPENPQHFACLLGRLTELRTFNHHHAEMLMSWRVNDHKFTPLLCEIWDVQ

ONc1ccccc1
not listed: [16] | [17] | [18] | [19] | [20]
inactive: all other assays above

CC/C(C)=N\O[Si](C)(O/N=C(\C)CC)O/N=C(\C)CC
not listed: [3] | [19] | [20]
inactive: all other assays above

OC[C@@H](O)C(O)[C@@H](O)CO (stereo partly drawn)
not listed: [6] | [7] | [16] | [17] | [18] | [20]
inactive: all other assays above

CCCC(=O)Nc1ccc(OCC(O)CNC(C)C)c(C(C)=O)c1 (stereo not drawn)
not listed: [5] | [16] | [17] | [19]
inactive: all other assays above

CC(C)=CCC/C(C)=C/COC=O
not listed: [6] | [16] | [17]
inactive: all other assays above

CCCCCCCCCCOC(C)=O
not listed: [6] | [16] | [17] | [18]
inactive: all other assays above

O=C(O)[C@H](O)c1ccccc1
not listed: [3] | [20]
inactive: all other assays above

CC(C)COC(=O)c1ccccc1
not listed: [5] | [7] | [16] | [17] | [18] | [20]
inactive: all other assays above

c1ccc2cnccc2c1
not listed: [4] | [5] | [16] | [17] | [18] | [20]
inactive: all other assays above

CC1(C)O[C@H]2CC(=O)OC[C@]23[C@H]2CC[C@@]4(C)[C@H](c5ccoc5)OC(=O)[C@H]5O[C@]54[C@]2(C)C(=O)C[C@@H]13
not listed: [3] | [16] | [17] | [18] | [20]
inactive: all other assays above

CCCCCCCCCOC(=O)CCCCC(=O)OCCCCCCC
not listed: [3] | [4] | [6] | [16] | [17] | [20]
inactive: all other assays above

CC1(C)Oc2ccc(C#N)cc2[C@@H](N2CCCC2=O)[C@@H]1O
not listed: [2] | [4] | [6] | [20]
inactive: all other assays above

CCCCSCCCC
not listed: [3] | [6] | [16] | [17] | [20]
inactive: all other assays above

CC(Oc1cc(Cl)ccc1Cl)C(=O)O (stereo not drawn)
not listed: [2] | [6] | [16] | [17] | [20]
inactive: all other assays above

CC(CO)(CO)CO
not listed: [3] | [4] | [16] | [17] | [19]
inactive: all other assays above

CC(C)CO
not listed: [2] | [4] | [16] | [17] | [19] | [20]
inactive: all other assays above

CN(C)CC/C=C1/c2ccccc2COc2ccc(CC(=O)O)cc21
not listed: [2] | [3] | [4] | [6] | [16] | [17] | [20]
inactive: all other assays above
